AMA1 RON2 block: disrupts binding of P. falciparum AMA1 to RON2; AlphaScreen AMA1-biotinylated RON2 peptide binding; Potency, µM (series often up to 58.2 µM), inactives show at the top dose activity change, negative = inhibition, hits mostly inhibitors; hit rate 0.2% among 360,000; AID 720542;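 also: 0% = vehicle wells and -100% = peptide control; nearly all actives have a fitted effect of over 45% in size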
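AMA1 (3D7) with his tag at 25 nM final met compounds first, then biotinylated RON2 peptide at 25 nM; detection used donor plus acceptor beads, 10 µg/mL apiece, read by AlphaScreen after 30 min at room temperature.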
HCV inhibitor: blocks hepatitis C virus. Huh7.5.1 HCVcc-Cre infection, luciferase reporter, 44 h. Potency, µM (series often up to 41.8 µM), inactives show at the highest dose activity change, negative = inhibition, actives largely listed as inhibitors. hit rate 3.4% among 340,000
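Whole-lifecycle infectious HCVcc-Cre system; cells 1,000/well, compound then virus (~0.5 moi) added 4 h after plating, 44 h culture. Luciferase read 15 sec following 15 min substrate incubation, room temp.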
AmpC detergent: blocks E. coli AmpC beta-lactamase in detergent assay; P00811; AmpC hydrolysis of nitrocefin, absorbance 480 nm, 0.01% Triton; Potency, µM (highest dose often 114 µM), for inactives: at the top dose activity change, negative = inhibition, usual class: inhibitors; hit rate 0.041% among 370,000;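 also: 0% = no-compound wells and -100% = no-enzyme wells; nearly all actives have a fitted effect of over 25% in size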
Target sequence (P00811 whole entry, looked up): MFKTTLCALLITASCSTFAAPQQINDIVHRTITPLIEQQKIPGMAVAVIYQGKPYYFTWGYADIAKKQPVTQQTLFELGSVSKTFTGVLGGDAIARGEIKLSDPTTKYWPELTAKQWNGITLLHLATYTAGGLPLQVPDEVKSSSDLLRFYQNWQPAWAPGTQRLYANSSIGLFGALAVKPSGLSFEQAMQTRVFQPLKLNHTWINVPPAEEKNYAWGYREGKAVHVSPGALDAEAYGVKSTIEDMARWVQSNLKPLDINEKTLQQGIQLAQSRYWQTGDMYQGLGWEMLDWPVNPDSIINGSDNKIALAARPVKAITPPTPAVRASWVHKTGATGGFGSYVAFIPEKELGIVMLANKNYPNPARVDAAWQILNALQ
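AmpC (5.3 nM in the dispensed reagent) in 20 mM phosphate pH 7.0 with 0.01% (detergent screen) or 0.0001% Triton X-100 was preincubated with compounds for 15 min at room temperature. Nitrocefin was then added from an 800 uM solution, and hydrolysis was followed at 480 nm.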
AmpC no deterg: AmpC beta-lactamase inhibition without detergent | hit rate 0.52% among 330,000 | Potency, µM (series often up to 57.1 µM), without a hit: at the highest dose activity change, negative = inhibition, usual class: inhibitors | P00811 | AID 485341 | AmpC nitrocefin hydrolysis, absorbance 480 nm, 0.0001% Triton;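 also: plate controls were no compound for no effect and no enzyme for full effect; nearly all actives have a fitted effect of over 20% in size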
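20 mM phosphate pH 7.0 + 0.01% (detergent screen) or 0.0001% Triton X-100; 5.3 nM AmpC reagent; cpd preinc 15 min RT; nitrocefin (800 uM stock) to start; A480 q20 s × 4 min; Activity was normalised to no-enzyme and no-compound control wells.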
Pf growth 48h: inhibits P. falciparum growth in the first generation, 48 h; hit rate 5.9% among 310,000; Potency, µM (highest dose often 28.7 µM), for inactives: at the top dose activity change, negative = inhibition, actives largely listed as inhibitors; P. falciparum luciferase growth in erythrocytes, 48 h
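Compounds are pin-transferred into medium, infected erythrocytes (2% hematocrit, 0.1% parasitemia final) are added, and plates sit one parasite generation at 37 C in 5% CO2. Detection reagent is then added and luminescence measured.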
Pf growth 96h: inhibits malaria parasite growth, 96 h | P. falciparum luciferase reporter growth, 96 h | hit rate 6.9% among 320,000 | Potency, µM (top dose mostly 28.7 µM), for inactives: top-dose activity change, negative = inhibition, hits mostly inhibitors | AID 504834
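Readout is luminescence from an integrated firefly luciferase in P. falciparum. Red cells, 2% hematocrit and 0.05% parasitemia final, were cultured with compound through two parasite generations (96 hours) at 37 C, 5% CO2.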
Numbers without * were called inactive; ? = inconclusive; / = no result shown; [ ] = remark or other dose. Most compounds without a hit are left out; they make up all but 11% or so of the library. Calls follow the shape of the dose curve; as a rule, active = well fitted curve in the direction sought with a large enough effect; inconclusive = small, poorly fitted or top-dose-only effect, or another doubt; inactive = no such curve, though single readings can be large; an effect the other way counts as inactive or inconclusive. Unless noted, % is scaled to controls: 0 for no effect and ±100 for the full control effect; potency is read from the fitted curve at half-maximal effect.

SMILES	AMA1 RON2 block	HCV inhibitor	AmpC detergent	AmpC no deterg	Pf growth 48h	Pf growth 96h
COc1ccc(CN(C)c2ccc(S(=O)(=O)N3CCN(C)CC3)cc2[N+](=O)[O-])cc1OC	-8%	0.56µM*	-2%	206%	12µM*	15µM*
Cc1ccc(-n2ncc(C(=O)NCc3ccccc3C)c2-n2cccc2)cc1	/	/	7%	/	/	/
CCOc1c(Br)cc(C2CC(=O)Nc3cc4c(cc32)OCO4)cc1OC (stereo unspecified)	/	/	-12%	/	/	/
CCOc1ccccc1NC(=O)C(=O)c1cc(C)n(-c2cccc(C)c2C)c1C	/	/	1%	/	/	/
CCCCCN1CC(=O)N2[C@@H](Cc3c([nH]c4ccccc34)C2(C)C)C1=O	12%	-3%	-3%	14%	?	?
Nc1nonc1-c1noc(CCCOc2ccc(Cl)cc2Cl)n1	41%	?	?	-1%	-23%	5.2µM*
CC(C)Cn1c(N)c(C(=O)COC(=O)c2cccc(Cl)c2)c(=O)n(C)c1=O	10%	2.2µM*	?	-22%[11.4 µM]	6%	33%
COc1ccc(-c2csc(N(CCCN(C)C)C(=O)c3ccc(Br)cc3)n2)cc1	?	?	?	61%	?	?
CC1CCCC(NC(=O)NC(=O)CCl)C1C (stereo unspecified)	-8%	?	15%	-1%	0.033µM*	10µM*
O=C(N/N=C/c1ccc([N+](=O)[O-])o1)C(=O)Nc1ccc(C(=O)O)cc1	32%	11%	1%	-3%	2.3µM*	2.3µM*
CCN(Cc1ccccc1)c1cc2c(c3c1ccn3C)C1CCC2C1 (stereo unspecified)	20µM*	/	/	/	/	/
C/C(=N\NC(=O)c1c[nH]c2ccccc12)c1ccc2c(c1)OCO2	24%	-14%	-4%	-37%	?	5.9µM*
CCN1CCN(c2cc(C)c3cc(NC(=O)c4ccc(Br)o4)ccc3n2)CC1	-9%	?	3%	130%	2.3µM*	25%
O=C(C1=C[C@H](C2CCCCC2)C[C@H](OCc2ccc(CO)cc2)O1)N1CCN(Cc2ccc3c(c2)OCO3)CC1	-18%	2%[8.37 µM]	8%	109%	?	10µM*
Cc1ccc(C)c(NC(=O)CN(C)C(=O)c2cccc(S(=O)(=O)N3CCN(Cc4ccccc4)CC3)c2)c1	6%	5.6µM*	-2%	185%	?	?
CN(C1CCCCC1)S(=O)(=O)c1ccc(S(=O)(=O)N2CCCC2)cc1	-2%	?	-15%	28%	?	1.7µM*
CC(=O)Nc1ccc(S(=O)(=O)NC2(C(F)(F)F)C(=O)Nc3c2c(=O)[nH]c(=O)n3-c2cccc(Cl)c2)cc1 (stereo unspecified)	/	/	-1%	/	/	/
O=C1CCCc2cc(S(=O)(=O)NCC3CCC(C(=O)NCc4ccc(F)cc4)CC3)ccc2N1 (stereo unspecified)	/	/	-2%	/	/	/
COc1cccc(NC(=O)C2CC(=O)N(c3ccc(Br)cc3)C2)c1 (stereo unspecified)	/	/	1%	/	/	/
Cc1cn([C@H](C(=O)NCCCCCCCCCCC(=O)N2CCN(C(=O)OC(C)(C)C)CC2)[C@@H](C)O)nn1	9%	?	-3%	207%	10µM*	9.3µM*
COC(=O)c1cc2oc(C)cc2n1Cc1ccc(Br)cc1F	/	/	26%	/	/	/
COc1ccc(-c2cc3ccccc3oc2=O)cc1NC(=O)c1ccc([N+](=O)[O-])o1	1%	?	-9%	-30%	?	2.6µM*
Cc1ccccc1NS(=O)(=O)c1cc2c3c(c1)CC(=O)N3CCC2	-7%	-12%	-2%	27%	13µM*	9%
CCOc1cccc(C(=O)Nc2ccccc2C(=O)N2CCN(C)CC2)c1	-8%	8%	?	-14%	2%	4.7µM*
COc1ccc(NC(=O)C2CCCN(S(=O)(=O)c3ccc(F)cc3)C2)cc1 (stereo unspecified)	/	/	19%	/	/	/
SMILES	AMA1 RON2 block	HCV inhibitor	AmpC detergent	AmpC no deterg	Pf growth 48h	Pf growth 96h
O=C(Nc1ccccc1O)c1cc(S(=O)(=O)N2CCOCC2)c(Cl)cc1Cl	13%	/	?	-29%	7.4µM*	147%
COc1cccc(C2C(C#N)=C(N)OC(C(C)(C)C)=C2C#N)c1 (stereo unspecified)	-10%	19%	-6%	-32%	-11%	?
CCOc1cc(C(=O)N2CCN(C/C=C/c3ccccc3)CC2)cc(OCC)c1OCC	-10%	-18%	?	166%	/	5.2µM*
NC(=S)n1[nH]c(-c2ccc([N+](=O)[O-])cc2)c(N=Nc2cccc([N+](=O)[O-])c2)c1=O	26%	10µM*	?	-9%	?	4%
COc1ccc(CNC(=O)C2CC(c3cccc([N+](=O)[O-])c3)=NO2)cc1 (stereo unspecified)	-3%	?	1%	-24%	78%	131%
CCOC(=O)c1c(-c2ccccc2)oc2ccc(OC)cc12	69%	11µM*	-9%	-8%	23%	/
O=C(CSc1ccc2ccccc2c1Br)Nc1cccc(S(=O)(=O)NC2=NCCCCC2)c1	-14%	-22%	-10%	7.1µM*	7%	?
CC(NC(=O)CCC(=O)NC(C)C1COc2ccccc2O1)C1COc2ccccc2O1 (stereo unspecified)	-1%	?	0%	174%	2%	-4%
